# Data reported in the supplement of paper PMC3334620.
# Whole data set: some 33,000 sequences, median “E-score (-0.5 to 0.5)” near -0.011, cut for the highest 2% near 0.28. Only a selection was taken, and the highest values are over-represented in it overall.
# Target: T1, Gcr1 (UniProt P07261)
# T1 sequence: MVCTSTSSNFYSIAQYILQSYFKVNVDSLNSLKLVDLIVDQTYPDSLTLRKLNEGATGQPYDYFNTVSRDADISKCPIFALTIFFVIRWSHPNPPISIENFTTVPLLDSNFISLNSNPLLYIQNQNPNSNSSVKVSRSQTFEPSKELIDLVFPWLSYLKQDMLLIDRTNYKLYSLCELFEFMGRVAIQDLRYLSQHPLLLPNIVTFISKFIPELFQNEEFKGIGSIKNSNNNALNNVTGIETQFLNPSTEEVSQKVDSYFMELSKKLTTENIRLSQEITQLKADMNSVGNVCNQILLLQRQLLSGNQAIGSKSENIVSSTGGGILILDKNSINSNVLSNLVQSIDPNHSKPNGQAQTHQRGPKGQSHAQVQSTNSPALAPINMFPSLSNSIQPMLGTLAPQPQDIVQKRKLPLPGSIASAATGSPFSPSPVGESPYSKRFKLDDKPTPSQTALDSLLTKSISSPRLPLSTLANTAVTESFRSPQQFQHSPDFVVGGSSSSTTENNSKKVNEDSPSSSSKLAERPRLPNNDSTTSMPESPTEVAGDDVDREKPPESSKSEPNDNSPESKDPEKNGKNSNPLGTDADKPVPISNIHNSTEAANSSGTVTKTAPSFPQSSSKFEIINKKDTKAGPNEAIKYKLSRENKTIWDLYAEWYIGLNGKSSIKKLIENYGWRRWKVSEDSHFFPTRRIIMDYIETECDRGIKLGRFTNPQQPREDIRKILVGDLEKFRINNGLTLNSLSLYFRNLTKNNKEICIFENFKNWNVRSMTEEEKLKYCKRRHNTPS
# Assay: PBM E-score (8-mer binding enrichment) (E-score (-0.5 to 0.5)); higher = stronger / more preferred TF binding
# Details: protein concentration: 100 nM; construct: GST-full length
# Summary of the method: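 For each ungapped eight-base word taken together with its reverse complement, the Universal PBM Analysis Suite assigned an E-score. Binding data came from GST-tagged yeast transcription factors, applied at about 100-200 nM, on universal all-10-mer Agilent arrays made double-stranded by primer extension. Fluorescent anti-GST marked bound protein, and scans were normalised with masliner.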
row,Sequence,PBM E-score
1,CGCTCCCA,0.132
2,AATTTACT,0.155
3,GAAAACGC,-0.167
4,CAGACGCG,0.136
5,CAAATTGG,0.213
6,CCGGACGC,0.31
7,AAGCAGCA,-0.176
8,AGACCGCT,-0.2
9,AGGCTCAA,-0.283
10,ACTATAGA,0.0257
11,GGTCTGGA,0.0233
12,ACACCAGC,-0.126
13,CAACAGGA,0.226
14,AGGACGAG,-0.073
15,AGGGTTCG,-0.0648
16,ATTTGGAC,0.166
17,TCCCGCAA,0.0539
18,CGGAGTCC,0.281
19,CCAGCTGG,0.157
20,CGAGGGTC,-0.166
21,CCCGCTTA,0.161
22,AATCGGGC,0.114
23,GGCACCAC,0.249
24,AATCTGGT,0.281
25,ATAGGATG,0.333

row,Sequence,PBM E-score
1,CAGAGAAA,-0.0752
2,ATACCAAC,-0.00844
3,CCCGATGC,-0.124
4,ATTTAGGA,0.286
5,AGGGATCA,-0.054
6,CAACATTG,-0.0426
7,AGGCGCGC,0.16
8,CGCCGCGC,0.137
9,GACTAACC,-0.136
10,CGGGATGA,-0.188
11,TACACAGA,-0.106
12,GGCTCGCA,-0.137
13,AGAGGAAG,0.385
14,AGGGAGCG,0.0432
15,ACGGCATC,0.2
16,ACGGAGGC,-0.00955
17,AGCCCCGA,-0.108
18,GATCCCCC,0.176
19,CATTCCAC,0.0952
20,CAGGGACC,0.0209
21,AAAGCAGC,-0.0508
22,CTAGTGGC,0.106
23,CTTATAAC,-0.0336
24,CCGCCCAC,0.0451
25,TACCGTAA,0.0593

row,Sequence,PBM E-score
1,CGTTCCAA,0.03
2,CTTCAGCA,-0.0569
3,ATAGTGGG,0.308
4,CCGAACTC,-0.0172
5,GATGGGAA,0.123
6,GAGCGTCA,0.0398
7,AGCTAAAC,-0.126
8,AGGGCGCC,0.399
9,ATTCCACG,0.0676
10,AAGCAGGT,0.161
11,ATCTAGCC,0.0906
12,AAATTGGG,0.295
13,AAAATAGG,0.335
14,CCGGATTC,0.313
15,CAGAGGAA,0.0251
16,CTCCGATC,-0.00026
17,TGACGCCA,-0.0776
18,ATATGAGG,0.033
19,CCTGTATC,0.324
20,CAACTCAA,0.0769
21,ACCCACTC,0.0683
22,ATACGTAT,0.284
23,CCATTCCC,-0.0773
24,GGATCCCA,0.391
25,CTCTATTA,0.154

row,Sequence,PBM E-score
1,ATACGCAG,0.281
2,ATAAGCTA,-0.078
3,ATAATTGC,-0.00448
4,AAAATGGA,0.142
5,AGATGAGG,-0.0257
6,CCATATCG,0.05
7,CCCAGTCC,-0.0352
8,ACCTCCTC,-0.194
9,CAGGAACC,0.32
10,ATATAGAG,0.133
11,ACTCTAAT,-0.029
12,GTGCTACA,-0.119
13,AGGCCCCG,0.0239
14,CTTCTATA,0.187
15,TAAATACA,0.161
16,TGCTGCCA,-0.0494
17,AGGGCAGG,-0.173
18,GCGCCTAA,0.407
19,CCGGAACC,0.325
20,TATAAGGA,0.124
21,GTCGTTGA,-0.219
22,CAGATAGG,0.0828
23,ATGGATTC,0.272
24,TAGCCTGA,-0.232
25,GGAGCGGA,0.187

row,Sequence,PBM E-score
1,GAAGTCAA,0.297
2,CTGATAAG,0.0222
3,GCCCGGCA,-0.0489
4,GCCAGAAA,0.236
5,AGGCAGCA,0.0795
6,AGCAGGAC,-0.0439
7,AGTGGATC,0.286
8,ATAAGACG,0.192
9,GAGGAACA,-0.193
10,AGTTCCTA,0.116
11,TCACTGGA,0.219
12,CTGGCGCC,0.319
13,GTCCGCAC,-0.0732
14,GACGCCCC,0.0383
15,GATTCCAC,0.382
16,TAGCACCA,0.323
17,GTCCGAAA,0.212
18,AGGAGTCA,-0.0283
19,ACACGCCG,0.199
20,ACCCACAC,-0.0404
21,CCACTACG,0.323
22,CTAGCACC,0.31
23,ACACTAGG,-0.176
24,CAGGGAGG,-0.257
25,AACTGGAC,0.198

row,Sequence,PBM E-score
1,ACCGGAGG,-0.09
2,GCCGAATA,0.2
3,AGACGCTC,0.185
4,CAGCATCA,-0.00923
5,TTTCCAAA,0.178
6,CAAGCCTC,-0.0336
7,GGCTATGA,-0.188
8,CAGCTTCG,0.328
9,GAAGCGCA,0.129
10,AGCAGCCC,0.2
11,GGAAGTTA,0.339
12,CCAGCCAA,-0.11
13,TGGATAAA,0.11
14,TCATCTAA,-0.0664
15,CTTCAGGA,0.268
16,CCACGCCG,-0.106
17,CGGTATCC,0.282
18,AAAAGGAA,0.361
19,CCAGAATC,0.245
20,CGTGCATC,0.00547
21,AGGGTGCA,-0.0715
22,CGCATCTC,0.0271
23,ACCTGTAA,-0.0579
24,TCCCTCAA,0.00435
25,AATAGGAT,0.187

row,Sequence,PBM E-score
1,TAAACCGA,-0.235
2,CAACTTCC,0.321
3,GATCTGAA,-0.0028
4,CTCCCCGC,0.196
5,AGCAAAGG,-0.135
6,AGTATCTA,-0.103
7,AAATCCAA,0.142
8,CAGGCGCA,-0.0694
9,GGCGTCTA,0.342
10,CATTGGAA,0.106
11,CCCGGGAC,0.21
12,CTTCCTAC,0.18
13,CACCTAAA,0.266
14,GAAGCGGA,0.328
15,CGCGGGGA,0.0382
16,GCATCTAA,0.303
17,CCGCAACC,0.316
18,CAGGCTTC,0.213
19,ACGCGTCT,0.155
20,AACTTCCA,0.349
21,ACTGCCAT,0.0395
22,AACGTCCC,-0.159
23,ATTCCAAA,0.307
24,CTCGCGCC,-0.166
25,AGTTCGAA,-0.0147

row,Sequence,PBM E-score
1,AGGTAGCC,0.238
2,CATTCCCA,0.103
3,CCCTCAGC,-0.0815
4,CCGGCAGA,0.0729
5,CGATCCAC,-0.153
6,ACTGAAAC,0.0485
7,CCCATTTC,-0.0272
8,TACAGGTA,0.0633
9,AGGGCTTA,-0.262
10,GATACCAA,0.154
11,ATCCCCAA,0.0543
12,CAACTGGA,0.212
13,TGGCACCA,0.321
14,ATGGAATC,0.29
15,ATAGTAGA,0.191
16,GTAATGGA,0.0927
17,AAAAGTAG,0.295
18,ATTTGTCC,-0.109
19,AACGCCTC,-0.0454
20,CCGGCGTA,-0.139
21,TAAGCCAA,0.0672
22,ATGCAAAC,0.115
23,GCTTCCCC,0.341
24,CGCTTCAG,0.0898
25,AGTATAAA,0.0707

row,Sequence,PBM E-score
1,AGGGAAGC,0.281
2,CGCAGCGA,0.22
3,ACAAGCCA,-0.275
4,ATAGCTGC,0.285
5,GCGCATCC,0.331
6,CCACAAAC,0.19
7,ACAGTCCA,-0.304
8,AAAAATTC,0.0187
9,TCGGTGAA,-0.0389
10,CGATCGAC,-0.154
11,GCCGCCAA,0.125
12,GAATTCCC,0.116
13,GTCGGCAA,0.0614
14,AATCCAGA,0.259
15,AGACGCCT,0.327
16,GTGTCCAA,0.0511
17,AGTGCCCA,0.0254
18,CCTATAGC,-0.0383
19,CTGGAAGC,0.45
